The text below walks through data of PubChem BioAssay (NCI).

This is part of a sample that, as a whole, favours compounds with a hit. Of some 83,000 tested, about 20% had one in any assay.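 Compound tested at a single concentration for 48 hours in 96-well plates; a percent growth value below 10 was scored as active.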 A number with no mark means an inactive call. Active and inactive are the calls of the source.

Among the test systems are NCI-H23 lung; NCI-H322M lung; HOP-62 NSCLC; NCI-H460 lung; HOP-92 NSCLC; NCI-H522 lung; A549/ATCC NSCLC; 786-0 renal; COLO 205 colon; NCI-H226 lung.
Common to all, as to assay: NCI-60 one-dose screen, 48 h (100 = growth as untreated, 0 = no growth, -100 = all killed)
What all share (settings): 10 µM unless noted

Consider `NC(=NCCCOc1ccc(Cl)cc1)Nc1ccc(C(F)(F)F)cc1`, for which the growth is 33.4% in the assay with NCI-H23 lung; 34.9% in the assay with NCI-H322M lung; 48.3% with HOP-62 NSCLC; 18.4% in the assay with NCI-H460 lung; 20.9% in the assay on HOP-92 NSCLC; 42.5% with NCI-H522 lung. In addition, the values for the growth with A549/ATCC NSCLC, in the assay with 786-0 renal and in the assay with COLO 205 colon were 49.4%, 53.4% and -67.1% (active), respectively.
`CCOC(=O)c1sc2nc(-c3cccc(OC)c3)nc(N3CCOCC3)c2c1C`: the growth in the assay on NCI-H23 lung is 93.5%; in the assay with NCI-H322M lung, 94.4%; in the assay with HOP-62 NSCLC, 110%; in the assay on NCI-H460 lung it was 101%; in the assay on HOP-92 NSCLC, 80.3%; with NCI-H522 lung, 85.8%. The growth in the assay with A549/ATCC NSCLC was 84%; in the assay with 786-0 renal, 92.8%; with COLO 205 colon, 108%.
`Brc1ccc(-c2csc(Nc3ccccn3)n2)cc1`: the growth in the assay on NCI-H23 lung is 58.8%; in the assay with NCI-H322M lung it was 95.2%; with HOP-62 NSCLC, 85.4%; in the assay with NCI-H460 lung, 91.5%; with HOP-92 NSCLC, 73%; with NCI-H522 lung, 78.2%. Besides, the growth was 88.5% in the assay on 786-0 renal and 107% with COLO 205 colon.
Consider `CN(C)[C@@H]1C(=O)C(C(=O)NCc2nc3[nH]cnc(=S)c3[nH]2)=C(O)[C@@]2(O)C(=O)C3=C(O)c4c(O)cccc4[C@@](C)(O)[C@H]3C[C@@H]12`, for which the growth in the assay on NCI-H23 lung was 58.7%; with NCI-H322M lung, 37.9%; in the assay on HOP-62 NSCLC, 18.4%; with NCI-H460 lung it was 63.8%; in the assay with HOP-92 NSCLC it was 25.2%; in the assay on NCI-H522 lung it was 33.3%. Further, the growth in the assay on A549/ATCC NSCLC was 101%; in the assay with 786-0 renal, 19.6%; in the assay on COLO 205 colon, 88%.
Regarding `C=CC(=O)Nc1cccc(-c2nc(SC)nc(Nc3ccccc3OC)c2C#N)c1`, the growth in the assay with NCI-H23 lung is 55.5%; in the assay with NCI-H226 lung it was 34.3%; in the assay on NCI-H322M lung it was 80%; with NCI-H460 lung, 5.19% (active); in the assay on HOP-92 NSCLC, 31%; in the assay on NCI-H522 lung it was 39.3%. The values for the growth with 786-0 renal and in the assay with COLO 205 colon were 11.6% and 60.9%, respectively.
`O=C(N(c1ccccc1)c1ccccc1)n1ccc2nc(Cl)nc(Cl)c21`: the growth in the assay on NCI-H23 lung is 60.8%; in the assay on NCI-H322M lung, 67.9%; in the assay with HOP-62 NSCLC, 45.5%; with NCI-H460 lung it was 36.1%; in the assay with HOP-92 NSCLC, 52.3%; with NCI-H522 lung, 24.9%. The growth was 56.2% in the assay with A549/ATCC NSCLC, 80.1% with 786-0 renal and 77.7% in the assay on COLO 205 colon.
